Here are results for 42 sequences from PMC7819943, “Rice protein-binding microarrays: a tool to detect cis-acting elements near promoter regions in rice”.

Whole data set: some 39,000 sequences, median “fluorescence intensity (a.u.)” near 4,300, cut for the highest 2% near 39,000. The entries come from a sample that favours the highest values as a whole.

In this experiment the target is T1, OsSMF1 (Oryza sativa, UniProt Q6ZLB0 1-436).
T1 sequence: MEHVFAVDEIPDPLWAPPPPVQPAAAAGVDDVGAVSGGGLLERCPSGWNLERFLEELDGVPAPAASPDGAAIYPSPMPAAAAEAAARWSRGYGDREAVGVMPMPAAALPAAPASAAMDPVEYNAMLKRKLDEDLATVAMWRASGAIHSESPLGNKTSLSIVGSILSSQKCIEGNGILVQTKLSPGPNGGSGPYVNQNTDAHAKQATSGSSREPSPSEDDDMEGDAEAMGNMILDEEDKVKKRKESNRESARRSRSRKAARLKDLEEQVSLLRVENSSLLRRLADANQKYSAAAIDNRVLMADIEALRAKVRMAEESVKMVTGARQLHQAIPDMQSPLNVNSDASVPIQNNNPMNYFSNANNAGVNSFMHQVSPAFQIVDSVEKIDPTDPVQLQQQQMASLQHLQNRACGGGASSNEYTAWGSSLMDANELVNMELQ
As to the kind of experiment: protein-binding microarray (RPBM); PBS, 2% BSA, 51.3 ng/ul salmon testes DNA, 50 uM zinc acetate, 200 nM TF, 25 C, 1 h; high values mean tight binding. The conditions noted are these: protein: recombinant; tags: N-terminal polyhistidine and DsRed monomer fusion (pET32a); chain copies: 2; label: CyDye5-dUTP incorporated in the synthesized complementary strand; 3' TTTTT single-stranded linker to array surface; dsDNA, one strand shown. Summed up: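 An Axon 4000B scanner gave the binding signal as per-feature fluorescence intensity in arbitrary units. This followed washing of a custom Agilent array that had been incubated for 1 h at 25 °C with 200 nM protein in PBS, 2% BSA, salmon testes DNA and 50 µM zinc acetate. The proteins were transcription factors fused at the N-terminus to polyhistidine and DsRed, expressed in E. coli BL21-CodonPlus and purified on Ni–NTA.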
Take “GAGCTCCGACGAGCACCTCCCTGAAGCGTGGCAGGTCGAGCGGAGTCACCTAGTGCAG”: the binding signal is 3900 fluorescence intensity (a.u.).

For the sequence “CCCTTACACCGCCCTGTGAACAGTCACTGACAATCCTGGCCGGAGTCACCTAGTGCAG”, the binding signal is 4330 fluorescence intensity (a.u.). Take “CTATATTTTACTATAAGCTTAATCAAACTTCAAAATATTTCGGAGTCACCTAGTGCAG”: the binding signal is 14400 fluorescence intensity (a.u.). The result for “GCCCCGCGGCTTCCGGCTGCCGTCGCCGCGAGCCCCGTGGCGGAGTCACCTAGTGCAG” reads 5050 fluorescence intensity (a.u.); that for “GCACCAGCCAGTCAGCCCACCATTTCAAACGCCACACTCACGGAGTCACCTAGTGCAG”, 60800 fluorescence intensity (a.u.); that for “CGAACGAGAATTCATGGAATCCAAGAAAAGAGACACGTGTCGGAGTCACCTAGTGCAG”, 5610 fluorescence intensity (a.u.).

Regarding “CATATATGCCCATCACCCCAATAAGAGTTCCGAATTAGATCGGAGTCACCTAGTGCAG”, the binding signal is 3560 fluorescence intensity (a.u.). Consider “CTCTTTTCCCCATCTCACATACTGTGCCTTGCCTCCATAACGGAGTCACCTAGTGCAG”, for which the binding signal was 65200 fluorescence intensity (a.u.). The result for “ATATACTATTCTCATCTGTCATACACACATCACATCTTGACGGAGTCACCTAGTGCAG” reads 25700 fluorescence intensity (a.u.); that for “GTGGGCCATCTGACAGTGCATACAGGAACTTTCCCCTTCTCGGAGTCACCTAGTGCAG”, 4930 fluorescence intensity (a.u.). The figure for “GCAGCATCTGTGATCTCTCAGTGGGACCCACGTGTCATTGCGGAGTCACCTAGTGCAG” is 5010 fluorescence intensity (a.u.); for “TATAGAATTTTCTCTTAAAATACTTATCCGATTTATGATCCGGAGTCACCTAGTGCAG” it is 54100 fluorescence intensity (a.u.).

Regarding “GAGATTTGATGACTGGGATGCCACATGGACACCACGACAGCGGAGTCACCTAGTGCAG”, the binding signal was 13300 fluorescence intensity (a.u.).

Regarding “GGGATGTCACACCGTCGAAGGCGTCCAGCTGTCAACATATCGGAGTCACCTAGTGCAG”, the binding signal was 4720 fluorescence intensity (a.u.). The figure for “TAGTACCAAAGTATTTGTGTGTCACTATGATGTCCTGCCTCGGAGTCACCTAGTGCAG” is 6010 fluorescence intensity (a.u.). The figure for “GCCGCCGCTGTCGCCATCCACGCTCCGAGCGCCACTGCCACGGAGTCACCTAGTGCAG” is 3490 fluorescence intensity (a.u.); for “TTTTGGTCATTTTACCATATGACTTTGTTTTGGTAATTTGCGGAGTCACCTAGTGCAG” it is 3210 fluorescence intensity (a.u.); for “GCAGAGGAACCTTGGTAGTAGTATTTGGTTTCTCAGAAGTCGGAGTCACCTAGTGCAG” it is 52600 fluorescence intensity (a.u.).

With “CCAGGTCCCAGCCAGGGGTTTATTAGCTGATTCAAGACGTCGGAGTCACCTAGTGCAG”, the binding signal was 14900 fluorescence intensity (a.u.). As to “GGAGGAAAATGGCCCTGATCAGCATCAGGGCAAGTACTATCGGAGTCACCTAGTGCAG”, the binding signal is 3200 fluorescence intensity (a.u.). The result for “TCCTTTGGAACATAAAAGTGACGTAGGCATGCAAATTTGTCGGAGTCACCTAGTGCAG” reads 13700 fluorescence intensity (a.u.); that for “TGGTAAGGTTGAAAATGGCATCAAAGTGAACAGGCCCTCACGGAGTCACCTAGTGCAG”, 22200 fluorescence intensity (a.u.); that for “CGAACATAAGTTAGTGACGCATGCCTCAAAATGAAAAGGACGGAGTCACCTAGTGCAG”, 41400 fluorescence intensity (a.u.). The result for “AGCAGACTCCACGTCGTCACCAACTTCCTTCCTCCTGGTCCGGAGTCACCTAGTGCAG” reads 11300 fluorescence intensity (a.u.); that for “GCTCCCTCGACGACCTCGTCAAGTCCCTCCGCGCCGACCCCGGAGTCACCTAGTGCAG”, 4170 fluorescence intensity (a.u.); that for “CAAGTGGGGACAGCGCCACGTGCGCGCTCGCTCTTCTCCACGGAGTCACCTAGTGCAG”, 11500 fluorescence intensity (a.u.).

Turning to “GGTGCCCTAATAAGTACGGTGGTTGAACATTACACAATTCCGGAGTCACCTAGTGCAG”, the binding signal is 3770 fluorescence intensity (a.u.). With “ATCAGCTAAGGCCAATCGGTGGATTACACACATTGGGTTCCGGAGTCACCTAGTGCAG”, the binding signal is 47600 fluorescence intensity (a.u.). The result for “ACCGGGTTCCACATGTCATACACACATTACGTCTTGGAGTCGGAGTCACCTAGTGCAG” reads 4450 fluorescence intensity (a.u.); that for “CCGGTCGGTACTAGTTCGGGGCGTGACACATGGTAGTTATCGGAGTCACCTAGTGCAG”, 4000 fluorescence intensity (a.u.); that for “GGCTAGCGTACAGGTTAAAACGTGTCGGAATCGTCAGCGCCGGAGTCACCTAGTGCAG”, 4110 fluorescence intensity (a.u.).

As to “TGGGAGTGCGTGGTGTGCGTGGCGTCGGTTCTTGCGGAGGCGGAGTCACCTAGTGCAG”, the binding signal is 5410 fluorescence intensity (a.u.).

“AAGAGGATGGCTGGGAGGATGACATGTGGAGCCCACATGGCGGAGTCACCTAGTGCAG”: the binding signal was 4450 fluorescence intensity (a.u.).

With “ATCTTAAGCTCCTCATTTCATCTATGATTGGCTTGCTTTACGGAGTCACCTAGTGCAG”, the binding signal was 3180 fluorescence intensity (a.u.).

Take “AATTGGACAATTCATCATAAATTTTGCATGAATGATGACACGGAGTCACCTAGTGCAG”: the binding signal was 3750 fluorescence intensity (a.u.). The result for “TCAGATAGCCACCATGACATGTATCAGTACATGCAGTGATCGGAGTCACCTAGTGCAG” reads 4480 fluorescence intensity (a.u.); that for “ACAGGCATAGAGGCTGCTGACACACACCATCCGATCTGTCCGGAGTCACCTAGTGCAG”, 4990 fluorescence intensity (a.u.); that for “TCGCCAACTCGCGCCCAATCCCGGCTTGACACGTCACCCCCGGAGTCACCTAGTGCAG”, 42000 fluorescence intensity (a.u.). “GATTGTTGGTAGCTAGGTAGCTGTGGCCAAGAAAGTGAGACGGAGTCACCTAGTGCAG”: the binding signal was 3810 fluorescence intensity (a.u.). The result for “TTAGTTGTTCTTGTTCTCTTGGTTGGGACGTGGAGAGTTGCGGAGTCACCTAGTGCAG” reads 3440 fluorescence intensity (a.u.); that for “GACCCACGCCTTCGGGTCCACATGTCATAGCCTATCCACCCGGAGTCACCTAGTGCAG”, 3550 fluorescence intensity (a.u.); that for “TCCAAGAAAGTGACCAAGCAAATGACGCAAGTGGTGCACGCGGAGTCACCTAGTGCAG”, 40200 fluorescence intensity (a.u.).
